TDP1 cell CPT: qHTS for Inhibitors of human tyrosyl-DNA phosphodiesterase 1 (TDP1): qHTS in cells in presence of CPT. chicken DT40 Tdp1-/-;hTDP1 cells + 20 nM CPT, ATP luminescence, 48 h. Potency, µM (doses to about 46.2 µM), for inactives: at the top dose activity change, negative = growth inhibition, hits mostly inhibitors. actives 12% (n = 420,000). AID 686979, 2013; further: potency means the concentration at half of the fitted maximal effect; nearly all actives have a fitted effect of over 55% in size
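Chicken DT40 Tdp1-/- cells complemented with human TDP1, 400 cells/well, exposed to compounds plus 20 nM camptothecin for at least 48 h at 37 C; viability read as ATP content by CellTiter-Glo luminescence.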
IL1B secr inh: qHTS for Inhibitors of Inflammasome Signaling: IL-1-beta AlphaLISA Primary Screen; THP-1 LPS/ATP IL-1B secretion, AlphaLISA, 16 h; stronger effect = lower value; activity change, % at 57.5 µM; actives 4.7% (n = 360,000); AID 743279, 2014; in the data active means activity change below about -50%; inconclusive means mostly about -30% to -49%
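Secreted IL-1B measured by AlphaLISA bead assay after 16 h compound exposure of THP-1 cells; compounds (final up to 57.5 uM) added 1 h before LPS (250 ng/mL) and ATP (1.25 mM) stimulation; lower signal means less secretion.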
TDP1 cell noCPT: qHTS for Inhibitors of human tyrosyl-DNA phosphodiesterase 1 (TDP1): qHTS in cells in absence of CPT; DT40 Tdp1-/- hTDP1 cells, no CPT, ATP luminescence, 48 h; Potency, µM (highest dose often 46.2 µM), for the others: top-dose activity change, negative = growth inhibition, hits mostly inhibitors; actives 15% (n = 420,000); further: potency means the concentration at half of the fitted maximal effect; nearly all actives have a fitted effect of over 55% in size
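Camptothecin absent (DMSO only). Human TDP1-complemented DT40 knockout cells, 400 cells/well, 37 °C for minimum 48 hr; ATP measured via CellTiter-Glo, 30 min dark incubation, luminescence.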
HT1080-NT tox: qHTS for induction of synthetic lethality in tumor cells producing 2HG: qHTS for the HT-1080-NT fibrosarcoma cell line; Potency, µM (series often up to 46.1 µM), inactives show at the highest dose activity, negative = less viability, actives largely listed as cytotoxic; AID 686970, 2013; HT-1080-NT fibrosarcoma viability, CellTiter-Glo ATP luminescence, 48 h; actives 1.6% (n = 360,000);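 further: NT is the 2HG producing partner of a matched IDH1 knockdown line; potency means the concentration at half of the fitted maximal effect; 0% = DMSO-treated cells and -100% = media-only wells without cells; nearly all actives have a fitted effect of over 55% in size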
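Viability by CellTiter-Glo luminescence after 48 h compound exposure at 37C of HT-1080-NT cells (750/well, RPMI, 5% FBS). % activity scaled between DMSO wells and medium-only wells, then curve-fitted and categorized by curve class.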
HT1080 IDH1KD tx: qHTS for induction of synthetic lethality in tumor cells producing 2HG: qHTS for the HT-1080-IDH1KD cell line. Potency, µM (doses to about 46.1 µM), for inactives: top-dose activity, negative = toxicity, hits mostly cytotoxic. HT-1080 IDH1 knockdown viability, ATP luminescence, 48 h. actives 2% (n = 360,000). AID 686971, 2013;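 further: potency means the concentration at half of the fitted maximal effect; 0% = DMSO wells and -100% = cell-free medium wells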
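Cytotoxicity counter-line: IDH1KD HT-1080, 48 h, CellTiter-Glo. Curves classed by r2, magnitude and activity.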
* hit, by the source's call; [ ] = dose if it differs, or a comment. A selection: hits, their analogues and other compounds. The true share with any hit is near 19%. Unless noted, the call rests on the fitted dose curve; in most records, active means well fitted curve in the direction sought with a large enough effect; inconclusive means small, poorly fitted or top-dose-only effect, or another doubt; inactive means no such curve, though single readings can be large; an effect the other way counts as inactive or inconclusive. Unless noted, on the % scale 0 is the no-effect control and ±100 the full control effect.

How did CCN(CC)c1ccc(N=C2C=CC(=O)C=C2NC(C)=O)cc1 do in these assays?
TDP1 cell CPT: 5.2µM*; IL1B secr inh: -72*; TDP1 cell noCPT: 2.9µM*; HT1080-NT tox: -8%; HT1080 IDH1KD tx: -18%

How did NS(=O)(=O)c1ccc(CCNCC(=O)NCc2ccccc2Cl)cc1 do in these assays?
TDP1 cell CPT: 1%; IL1B secr inh: -2; TDP1 cell noCPT: 19%; HT1080-NT tox: -1%; HT1080 IDH1KD tx: 18%

Results for CC(C)NC(=O)c1ccc2c3n(nc2c1)-c1ccccc1CO3 ?
TDP1 cell CPT: inconclusive; IL1B secr inh: 0; TDP1 cell noCPT: 21µM*; HT1080-NT tox: inconclusive; HT1080 IDH1KD tx: inconclusive

What do the screens show for `NC1=Nc2cccc3cccc1c23`?
TDP1 cell CPT: inconclusive; IL1B secr inh: -65*; TDP1 cell noCPT: 16µM*; HT1080-NT tox: inconclusive; HT1080 IDH1KD tx: inconclusive

What do the screens show for `Cn1c(=O)oc2cc(S(=O)(=O)NCc3ccc(C(=O)O)cc3)ccc21`?
TDP1 cell CPT: -4%; IL1B secr inh: 28; TDP1 cell noCPT: 0%; HT1080-NT tox: 0%; HT1080 IDH1KD tx: -4%

How did CC/C(=N\NC(=O)c1ccc(-c2ccccc2)cc1)C12CC3CC(CC(C3)C1)C2 do in these assays?
TDP1 cell CPT: -14%; IL1B secr inh: 12; TDP1 cell noCPT: 13µM*; HT1080-NT tox: -11%; HT1080 IDH1KD tx: -10%

What do the screens show for `Fc1ccc(Sc2nc(-c3ccccc3)nnc2C(F)(F)F)cc1`?
TDP1 cell CPT: 5.8µM*; IL1B secr inh: -120*; TDP1 cell noCPT: 13µM*; HT1080-NT tox: 23µM*; HT1080 IDH1KD tx: 23µM*

What do the screens show for `COc1ccc(/C=C(\C#N)c2n[nH]c(Cn3cncn3)n2)cc1`?
TDP1 cell CPT: 3%; IL1B secr inh: -1; TDP1 cell noCPT: inconclusive; HT1080-NT tox: 1%; HT1080 IDH1KD tx: -2%

What do the screens show for `CN1CCN(NC(=O)CN2C(=O)/C(=C/c3ccccc3Cl)SC2=S)CC1`?
TDP1 cell CPT: inconclusive; IL1B secr inh: -6; TDP1 cell noCPT: inconclusive; HT1080-NT tox: -2%; HT1080 IDH1KD tx: 1%

How did Fc1ccccc1COc1cccc(/C=N/n2cnnc2)c1 do in these assays?
TDP1 cell CPT: -34%; IL1B secr inh: -7; TDP1 cell noCPT: 3%; HT1080-NT tox: -3%; HT1080 IDH1KD tx: 4%

How did COc1ccccc1N(C)S(=O)(=O)c1ccc(C(=O)Nc2nc(C)cs2)cc1 do in these assays?
TDP1 cell CPT: 1.5µM*; IL1B secr inh: -17; TDP1 cell noCPT: 0.65µM*; HT1080-NT tox: -1%; HT1080 IDH1KD tx: -9%

What do the screens show for `CCc1ccc(NS(=O)(=O)c2c(-c3ccccc3)csc2C(=O)OC)cc1`?
TDP1 cell CPT: inconclusive; TDP1 cell noCPT: 23µM*

How did O=C(COc1cc(Cl)ccc1Cl)Nc1nnc(C2CC2)s1 do in these assays?
TDP1 cell CPT: 14%; IL1B secr inh: -10; TDP1 cell noCPT: 11%; HT1080-NT tox: 14%; HT1080 IDH1KD tx: 9%

How did COc1ccc([N+](=O)[O-])cc1C(=O)NCCOc1ccc(Cl)cc1 do in these assays?
TDP1 cell CPT: -12%; IL1B secr inh: inconclusive; TDP1 cell noCPT: inconclusive; HT1080-NT tox: -2%; HT1080 IDH1KD tx: 0%

High-throughput results from PubChem.
